Drawing on PubChem BioAssay (NCI), this text covers growth for seven compounds.

Among the test systems are NCI-H23 lung; NCI-H226 lung; NCI-H322M lung; HOP-62 NSCLC; NCI-H460 lung; HOP-92 NSCLC; NCI-H522 lung; A549/ATCC NSCLC; 786-0 renal; COLO 205 colon; DU-145 prostate; K-562 leukemia; MALME-3M melanoma; MDA-MB-231 breast; RXF 393 renal; SF-268 CNS; SF-295 CNS; SF-539 CNS; UACC-257 melanoma; M14 melanoma.
What all share (assay): NCI-60 one-dose screen, 48 h (100 = growth as untreated, 0 = no growth, -100 = all killed)
Settings in all cases: 10 µM unless noted

About 83,000 compounds went through this panel and 20% of them were active in at least one assay; those are over-represented in the sample as a whole.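 Testing used 96-well plates and a 48-hour single-concentration exposure. Example: -40 means 40% of the starting cells died.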 A number with no mark means an inactive call. The source made the active and inactive calls. The calls were made as follows: active = growth percent below 10; inactive = the rest. *1 amine or outer side, *2 acyl side, *3 side chain or, on linkers, in order; H or OH if unused. Where a SMILES comes first, the peptide text is derived from it. [ ]: non-standard residue; d: D form. The star is where a group is joined. X5 = CCC(=O)CC1CC(C)CC(C(=O)[*:2])N1[*:1]; X4 = CCCCCCCCC(C)C(=O)*; Aib = CC(C)(N)C(=O)O; X6 = CC(CN(C)CCO)N*

Turning to `CCCCCCCCC(C)C(=O)N1CCCC1C(=O)N1C(CC(=O)CC)CC(C)CC1C(=O)NC(C)C(=O)NC(C)(C)C(=O)NC(C)(C)C(=O)NC(C(=O)NC(C)C(=O)NC(C)(C)C(=O)NC(C)(C)C(=O)NC(C)CN(C)CCO)C(C)CC` (stereo not drawn) (X4-P[X5]A[Aib][Aib]IA[Aib][Aib]-X6; configuration not given here), the growth in the assay on NCI-H23 lung is 195%; with NCI-H226 lung it was -50.7% (active); in the assay with NCI-H322M lung, 21.2%; in the assay with HOP-62 NSCLC, -81.5% (active); in the assay with NCI-H460 lung it was -83.7% (active); with HOP-92 NSCLC it was -23.8% (active). Moreover, the growth with NCI-H522 lung was -62.9% (active); in the assay on A549/ATCC NSCLC it was -62% (active); with 786-0 renal, -53.7% (active); in the assay with COLO 205 colon, -75.9% (active); in the assay with DU-145 prostate, -84.4% (active); in the assay with K-562 leukemia, -52.1% (active). Further, the growth in the assay on MALME-3M melanoma is 13.5%; in the assay with MDA-MB-231 breast, -94.1% (active); with RXF 393 renal, -56.5% (active); in the assay with SF-268 CNS, -15.4% (active); in the assay on SF-295 CNS it was -26.2% (active); with SF-539 CNS, -77% (active). For the same compound, in the assay on UACC-257 melanoma, the growth is -72.1% (active).

In the case of `CC(O)C(O)C(O)C(O)C(O)C(=O)NNc1ccccc1` (stereo not drawn), the growth with NCI-H23 lung is 96.1%; with NCI-H226 lung it was 94.3%; in the assay with NCI-H322M lung, 76.1%; with HOP-62 NSCLC, 72.4%; with NCI-H460 lung, 100%; with HOP-92 NSCLC, 95.2%. The growth with NCI-H522 lung is 66.8%; in the assay with A549/ATCC NSCLC, 90.9%; in the assay on 786-0 renal, 103%; in the assay on COLO 205 colon, 94.2%; with DU-145 prostate, 96.4%; in the assay on K-562 leukemia it was 67.7%. Moreover, the growth is 105% in the assay with MALME-3M melanoma; 81.1% with MDA-MB-231 breast; 119% in the assay on RXF 393 renal; 87.4% with SF-268 CNS; 86.4% in the assay with SF-295 CNS; 92.7% in the assay with SF-539 CNS. The growth was 100% with UACC-257 melanoma and 85% with M14 melanoma.

For `S=C(SSC(=S)N1CCOCC1)N1CCOCC1`, the growth with NCI-H23 lung is 48.9%; in the assay with NCI-H226 lung it was 94.5%; in the assay on NCI-H322M lung it was 116%; in the assay with HOP-62 NSCLC, 104%; in the assay with NCI-H460 lung, 2.9% (active); in the assay on HOP-92 NSCLC, 122%. For the same compound, the growth with NCI-H522 lung was -50.2% (active); in the assay with A549/ATCC NSCLC, 57.2%; in the assay on 786-0 renal, 103%; with COLO 205 colon, 28.6%; in the assay on DU-145 prostate, 109%; with K-562 leukemia it was 56.2%. Moreover, the growth in the assay with MALME-3M melanoma is 101%; in the assay with MDA-MB-231 breast, 104%; in the assay on RXF 393 renal it was 102%; with SF-268 CNS, 101%; in the assay on SF-295 CNS it was 107%; with SF-539 CNS it was 96.4%. Moreover, the growth is 64% with UACC-257 melanoma and 55.5% with M14 melanoma.

As to `O=[N+]([O-])c1ccc([I+]c2ccccc2)cc1`, the growth in the assay on NCI-H23 lung is -55.1% (active); in the assay with NCI-H226 lung it was -30.2% (active); in the assay on NCI-H322M lung it was 67.4%; with HOP-62 NSCLC it was -67.6% (active); with NCI-H460 lung, 4.38% (active); with HOP-92 NSCLC, 60.5%. The growth was -87.8% (active) in the assay on NCI-H522 lung; -71.6% (active) in the assay on A549/ATCC NSCLC; -15.4% (active) in the assay on 786-0 renal; -84.3% (active) with COLO 205 colon; -10.5% (active) in the assay on DU-145 prostate; 9.29% (active) in the assay with K-562 leukemia. The growth was -0.265% (active) in the assay with MALME-3M melanoma; 35.4% in the assay on MDA-MB-231 breast; 57.8% in the assay on RXF 393 renal; -69.7% (active) in the assay with SF-268 CNS; 77.9% with SF-295 CNS; 1.87% (active) in the assay on SF-539 CNS. Also, the growth is 29.7% with UACC-257 melanoma and -36.6% (active) with M14 melanoma.

On to `OC(c1cc(-c2ccc(Cl)cc2)nc2c(Cl)cccc12)C1CCCCN1` (stereo not drawn), for which the growth is -9.58% (active) in the assay with NCI-H23 lung; -44.1% (active) in the assay on NCI-H226 lung; -54.8% (active) with NCI-H322M lung; -92.2% (active) with HOP-62 NSCLC; -87.4% (active) with NCI-H460 lung; -29.4% (active) in the assay with HOP-92 NSCLC. In addition, the growth in the assay with NCI-H522 lung is -89.1% (active); in the assay on A549/ATCC NSCLC, -82.9% (active); in the assay with 786-0 renal, -75% (active); in the assay on COLO 205 colon it was -91.1% (active); in the assay with DU-145 prostate, -96.3% (active); in the assay on K-562 leukemia, -30.9% (active). The growth was -50.2% (active) in the assay with MALME-3M melanoma; -71.1% (active) in the assay on MDA-MB-231 breast; -98.1% (active) in the assay on RXF 393 renal; -65.7% (active) in the assay with SF-268 CNS; -80.8% (active) in the assay on SF-295 CNS; -72.4% (active) in the assay with SF-539 CNS. Further, the growth in the assay on UACC-257 melanoma was -77% (active).

In the case of `NC1=C(Br)C(=O)c2ncccc2C1=O`, the growth is -46% (active) with NCI-H23 lung; 90.4% with NCI-H226 lung; 34.9% with NCI-H322M lung; -73.1% (active) in the assay with HOP-62 NSCLC; -73.9% (active) in the assay on NCI-H460 lung; 34.5% in the assay on HOP-92 NSCLC. For the same compound, the growth with NCI-H522 lung was -59.1% (active); in the assay with A549/ATCC NSCLC it was -52.6% (active); in the assay with 786-0 renal, 11.4%; in the assay on COLO 205 colon, 37.9%; in the assay on DU-145 prostate it was -57.8% (active); in the assay on K-562 leukemia it was -44.2% (active). The growth was -85.9% (active) with MALME-3M melanoma; 19.2% in the assay with MDA-MB-231 breast; 13.5% in the assay with RXF 393 renal; -43.9% (active) in the assay on SF-268 CNS; -84.3% (active) with SF-295 CNS; -91.5% (active) in the assay with SF-539 CNS. Further, the growth in the assay with UACC-257 melanoma is -58.4% (active); with M14 melanoma it was -88.7% (active).

For the compound `N#CC(=C1SCS1)[N+](=O)[O-]`, the growth in the assay with NCI-H23 lung was 43.9%; in the assay on NCI-H226 lung, 75.3%; in the assay on NCI-H322M lung it was 70.7%; in the assay with HOP-62 NSCLC it was 41.7%; in the assay with NCI-H460 lung it was -6.65% (active); with HOP-92 NSCLC it was 63%. For the same compound, the growth with NCI-H522 lung is -40.3% (active); in the assay on A549/ATCC NSCLC, 20.9%; with 786-0 renal, 21.8%; with COLO 205 colon, -21.5% (active); in the assay on DU-145 prostate it was 2.38% (active); with K-562 leukemia it was 28.4%. For the same compound, the growth in the assay on MALME-3M melanoma is 21.4%; in the assay with MDA-MB-231 breast, 16%; in the assay with RXF 393 renal, 12.2%; with SF-268 CNS, 34.9%; in the assay with SF-295 CNS, 35.9%; with SF-539 CNS it was 11.5%. For the same compound, the growth with UACC-257 melanoma was 35.3%; in the assay with M14 melanoma, -1.46% (active).
